This passage reports cytotoxicity call results from the antibiotic and cytotoxicity screens of Wong et al. (2023).

Screen size: about 39,000 compounds; about 3,300 (8.5%) were called active. This is one part of a sample in which actives are shown more often than they occur.

The test system of this test is HepG2. Put plainly: cytotoxicity call (relative viability < 0.9). The following applies: 10 µM.
With `C=CCN1CCC23c4c5ccc(O)c4OC2C(=O)CCC3(O)C1C5.Cl` (stereo unspecified), the cytotoxicity call was “inactive”. To `C[C@H](N)Cn1ccc2cc(F)c(Cl)cc21` belongs “inactive”. The same measure for `NCC[C@H](NC(=O)[C@@H](N)CCCNC(N)=N[N+](=O)[O-])C(N)=O.O=CC(F)(F)F`: “inactive”; for `Oc1cc(Cl)ccc1Oc1ccc(Cl)cc1Cl` [listing 1 of 2 here]: “inactive”; for `Oc1cc(Cl)ccc1Oc1ccc(Cl)cc1Cl` [listing 2 of 2 here]: “active”. The same measure for `OC[C@H]1O[C@@H](Oc2c[nH]c3ccc(Br)c(Cl)c23)[C@H](O)[C@@H](O)[C@H]1O`: “inactive”.

In the case of `COc1ccc2c(c1O)-c1c(OC)c(OC)cc3c1C(C2)N(C)CC3` (stereo unspecified), the cytotoxicity call was “inactive”. To `CC(C)[C@H]1CN2CCC[C@H]2[C@@]2(O)O[C@](CC(=O)[C@@H]3C=C4c5cccc6[nH]cc(c56)C[C@H]4N(C)C3)(C(C)C)C(=O)N12` belongs “inactive”; to `CNC(=O)Oc1ccc2c(c1)C1(C)CCN(C)C1N2C` (stereo unspecified), “active”; to `C[C@H]1CN([C@@H](C)CO)C(=O)CCCn2cc(nn2)CO[C@H]1CN(C)C(=O)Oc1cccc2ccccc12`, “inactive”. For `N#CCCN.O=C(O)C=CC(=O)O`, the cytotoxicity call is “inactive”. As to `Cl.c1ccc2c(c1)OCC(C1=NCCN1)O2` (stereo unspecified), the cytotoxicity call is “active”. To `CC[C@@H](N)[C@@H](O)c1ccc(O)c(O)c1` belongs “inactive”; to `CC(C)(C)[C@@]1(O)C[C@H]2OC(=O)C[C@]23C(=O)O[C@H]2OC(=O)[C@@H](O)[C@]231`, “inactive”; to `c1ccc2c(c1)Nc1ccccc1S2`, “active”. For the compound `O=C1NC(=O)C(=C[C@@H]2CC=CCC2)C(=O)N1`, the cytotoxicity call was “inactive”. Turning to `CC(=O)[O][Cd][O]C(C)=O`, the cytotoxicity call was “inactive”. As to `C1CCC(NC2CCCC2)CC1`, the cytotoxicity call is “inactive”. With `Oc1ccccc1N1CCNCC1`, the cytotoxicity call was “inactive”. Regarding `CN(C)[C@@H]1C(=O)C(C(N)=O)=C(O)[C@@]2(O)C(O)=C3C(=O)c4c(O)cccc4[C@](C)(O)[C@H]3C[C@@H]12`, the cytotoxicity call was “inactive”. Take `CCC(c1cccc(O)c1)C(C)CN(C)C.Cl` (stereo unspecified): the cytotoxicity call is “inactive”. With `CC(C)(CN)CNc1ccc([N+](=O)[O-])c2cccnc12`, the cytotoxicity call was “active”.

As to `N[C@@H](C(=O)O)c1cc(=O)[nH]o1`, the cytotoxicity call was “inactive”.

For the compound `O=C(O)[C@H]1[C@H](C(=O)O)[C@H]2CC[C@@H]1O2`, the cytotoxicity call was “inactive”. The same measure for `CCN1C[C@]2(COC)CC[C@H](O)[C@@]34[C@@H]2[C@@H](OC)[C@@H]([C@@H]13)[C@@]1(OC(C)=O)C[C@H](OC)[C@H]2C[C@H]4[C@@H]1[C@@H]2OC(C)=O`: “inactive”. To `N#CCCN1CCCC2(CCCC2)C1` belongs “inactive”; to `CCNC(=O)[C@H]1O[C@H](n2cnc3c(N)ncnc32)[C@@H](O)[C@@H]1O`, “inactive”; to `CN1CCN(Cc2ccc[nH]2)CC1`, “inactive”. In the case of `CNCc1cccnc1`, the cytotoxicity call is “active”. The same measure for `CN1[C@@H]2CC[C@H]1C[C@H](O)C2`: “inactive”. To `COP(=S)(OC)Oc1ccc([N+](=O)[O-])cc1` belongs “inactive”; to `COc1ccc(OC(=O)N(C)C[C@@H]2OCc3ccccc3-c3c(n(C)c4ccccc34)C(=O)N([C@H](C)CO)C[C@H]2C)cc1`, “inactive”. The same measure for `O=C1CC2OCC=C3CN4CCC56c7ccccc7N1C5C2C3CC46.O=S(=O)(O)O` (stereo unspecified): “active”; for `CCC(CO)NC(=O)C1C=C2c3cccc4c3c(cn4C)CC2N(C)C1.O=C(O)C=CC(=O)O` (stereo unspecified): “inactive”. Consider `S=C=Nc1cccc(C2(N3CCCCC3)CCCCC2)c1`, for which the cytotoxicity call was “active”.

As to `N[C@@]1(C(=O)O)CC[C@H](C(=O)O)C1`, the cytotoxicity call was “inactive”.

Consider `CCN(CC)CCOC(=O)C(O)(c1ccccc1)c1ccccc1.Cl`, for which the cytotoxicity call was “inactive”. Consider `CC1=C[C@H]2O[C@@H]3[C@H](O)[C@@H](O[C@H]4O[C@H](CO)[C@@H](O)[C@H](O)[C@H]4O)[C@](C)([C@@]2(CO)CC1)[C@]31CO1`, for which the cytotoxicity call was “active”.

On to `NC(=O)c1cn([C@H]2O[C@@H](CO)[C@H](O)[C@@H]2O)c2ncnc(N)c12`, for which the cytotoxicity call was “active”.

For the compound `O=C(O)CN1C[C@@H]2C(NC(=O)c3ccno3)[C@H]2C1` (stereo partly specified), the cytotoxicity call was “inactive”.

For the compound `COC(=O)[C@@]1(Cc2ccccc2CN=[N+]=[N-])N=C(c2ccc(OCCCO)cc2)O[C@H]1c1ccccc1CN=[N+]=[N-]`, the cytotoxicity call is “inactive”. In the case of `COc1ccc(N(C(=O)Oc2c(C)cccc2C)c2ccnc(Nc3ccc(N4CCN(C)CC4)cc3)n2)c(OC)c1`, the cytotoxicity call is “inactive”. Take `O.O=c1ccc2cc(OC3OC(CO)C(O)C(O)C3O)c(O)cc2o1` (stereo unspecified): the cytotoxicity call was “inactive”. Turning to `O=C1NC2(CCNCC2)C[C@@H]1c1ccncc1`, the cytotoxicity call is “inactive”. In the case of `COc1ccc2[nH]cc(CCN)c2c1`, the cytotoxicity call was “inactive”.

Regarding `Nc1ccccc1N1CCNCC1`, the cytotoxicity call was “inactive”.
